Assay outcomes from PubChem BioAssay.
MARV entry inh = Marburg virus entry inhibition; Potency, µM (titrated, usually from 37.8 µM), for inactives: at the top dose activity change, negative = inhibition, actives largely listed as inhibitors; AID 540276; actives 1.8% (n = 300,000); Marburg virus pseudotyped entry inhibition, cell reporter; calls by dose curve; tested in HEK293 cells; also: potency is read from the fitted curve at half-maximal effect; % is scaled to controls: 0 for no effect and ±100 for the full control effect
Shiga inhibitor = blocks Shiga toxin action in Vero cells. AID 2315. actives 9.2% (n = 290,000). inhibition, % at 38.7 µM. Vero cells, Shiga toxin protein synthesis inhibition reporter; in the data active = inhibition mostly above about 28%, no sharp cut-off; inactive = mostly below about 43%; also: 0% is about no effect
LASV entry inh = inhibitors of Lassa virus binding or cell entry. Lassa virus pseudotype entry inhibition, cell reporter. AID 540256. actives 1.2% (n = 300,000). Potency, µM (titrated, usually from 37.9 µM), for the others: at the highest dose activity change, negative = inhibition, most hits filed as inhibitors; calls by dose curve; tested in HEK293 cells; also: potency is read from the fitted curve at half-maximal effect; % is scaled to controls: 0 for no effect and ±100 for the full control effect; nearly all actives have a fitted effect of over 50% in size
CHX counter = counter-screen hit for Shiga toxin inhibitors, cycloheximide; cell reporter, cycloheximide protein synthesis inhibition counterscreen; max response, %; actives 12% (n = 300,000); in the data active = max response mostly above about 13%, no sharp cut-off; inactive = mostly below about 14%; also: read at 38.3 µM for the half of the compounds with a filed dose; 0% is about no effect
AMA1-RON2 inh = AMA1-RON2 (P. falciparum) interaction inhibition. AlphaScreen AMA1-biotinylated RON2 peptide binding. Potency, µM (series often up to 58.2 µM), for inactives: at the highest dose activity change, negative = inhibition, actives largely listed as inhibitors. actives 0.2% (n = 360,000). AID 720542; active = well fitted inhibition curve with a large enough effect; inconclusive = small, poorly fitted or top-dose-only effect; inactive = no such curve, though single readings can be large or run the other way;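 also: potency is read from the fitted curve at half-maximal effect; 0% = vehicle wells and -100% = peptide control; nearly all actives have a fitted effect of over 45% in size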
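AMA1 (3D7) with his tag at 25 nM final met compounds first, then biotinylated RON2 peptide at 25 nM; detection used donor plus acceptor beads, 10 µg/mL apiece, read by AlphaScreen after 30 min at room temperature.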
* marks the source's active call; other numbers are inactive results; [ ] = remark or other dose. The full list was thinned out, with hits kept by preference.

O=C(NCc1ccncc1)C(=O)NCC1OCCCN1S(=O)(=O)c1cc(F)ccc1F (stereo not given) was read as MARV entry inh 1%, Shiga inhibitor -29, LASV entry inh 21%, CHX counter -3 and AMA1-RON2 inh 1%.
For O=C1C(=Cc2cn(-c3ccccc3)nc2-c2ccc(OCc3ccccc3)cc2)SC(=S)N1CCS(=O)(=O)O the results were AMA1-RON2 inh -9%.
Cc1c(Cl)cccc1Nc1nc(N)nc(CN2CCCCCC2)n1 was read as MARV entry inh -28%, Shiga inhibitor -21, LASV entry inh -1%, CHX counter -6 and AMA1-RON2 inh -9%.
Screening Cc1ccc2[nH]c(O)c(N=Nc3ccc(S(N)(=O)=O)cc3)c2c1 returned LASV entry inh 4µM*.
`CCN1CCN(/C=N/c2nc3c(s2)CCCC3)CC1` gave MARV entry inh 5.8µM*, Shiga inhibitor -19, LASV entry inh inconclusive, CHX counter 19* and AMA1-RON2 inh 6%.
`N#Cc1nc(-c2cccs2)oc1NCc1ccccc1Cl` gave MARV entry inh inconclusive, Shiga inhibitor 86*, LASV entry inh 1%, CHX counter 18* and AMA1-RON2 inh -7%.
c1ccc2c(C3=NNC(=NC4CC4)SC3)c[nH]c2c1 was read as MARV entry inh inconclusive, Shiga inhibitor 17, LASV entry inh 11µM*, CHX counter 38* and AMA1-RON2 inh -8%[11.6 µM].
COc1ccc(Nc2ccc(N3C(=O)CCCC3=O)cc2[N+](=O)[O-])c(OC)c1 was read as MARV entry inh 8%, Shiga inhibitor -19, LASV entry inh -1%, CHX counter -7 and AMA1-RON2 inh -20%.
`O=C(O)c1cccc(-c2ccc(/C=N/NC(=O)C3COc4ccccc4O3)o2)c1` (stereo not given) gave MARV entry inh 4%[46.1 µM], Shiga inhibitor active, LASV entry inh -9%, CHX counter 56* and AMA1-RON2 inh 1%.
CSc1ccccc1OCc1cc(C(=O)N2CCC(c3ccncc3)CC2)no1 was read as Shiga inhibitor 11 and CHX counter 19*.
`Nc1ccc(-n2nc3ccccc3n2)cc1` gave MARV entry inh inconclusive, LASV entry inh inconclusive and AMA1-RON2 inh 12%.
Screening CCC(Oc1ccccc1)C(=O)Nc1ccccn1 (stereo not given) returned MARV entry inh 13%, Shiga inhibitor 22, LASV entry inh 17%, CHX counter 26* and AMA1-RON2 inh -4%.
`CCN(CC)S(=O)(=O)c1ccc2nc(NC(=O)c3ccc(Br)o3)sc2c1` gave LASV entry inh 0%[46.1 µM].
CCN1CCC(N(Cc2cccc(OC)c2)C(=O)Nc2cccc(C(F)(F)F)c2)CC1 was read as LASV entry inh -13%[46.1 µM].
CC(=O)Nc1cc(-c2cccc(F)c2)cn2c(-c3ccc(F)cc3)cnc12 was read as AMA1-RON2 inh 40%.
For O=C(OCc1cn([C@H]2CN(C(=O)C3CCCCC3)[C@@H](c3ccc(Cl)cc3)C[C@@H]2O)nn1)c1ccccc1 the results were AMA1-RON2 inh -7%.
For F[B-](F)(F)c1cncc2ccccc12 the results were AMA1-RON2 inh 0%.
For CCn1cc(/C=N\NC(=O)c2c[nH]c3ccccc23)c(C)n1 the results were MARV entry inh 16%, Shiga inhibitor 74*, LASV entry inh inconclusive, CHX counter 42 and AMA1-RON2 inh -7%.
For c1ccc(-c2noc(-c3ccc4c(c3)OCO4)n2)nc1 the results were MARV entry inh inconclusive, Shiga inhibitor -12, LASV entry inh 0.41µM*, CHX counter -1 and AMA1-RON2 inh 7%.
Clc1ccc(/C=N\Nc2ccccc2)cc1 was read as Shiga inhibitor 27*, CHX counter 12 and AMA1-RON2 inh -4%.
Screening COC(=O)c1sc(NC(=O)COc2ccccc2C)nc1C returned MARV entry inh 4%[46.1 µM], Shiga inhibitor 56, LASV entry inh -2%, CHX counter 21* and AMA1-RON2 inh -9%.
`Cc1ccc(C(=O)O/N=C(\N)c2ccc(C(F)(F)F)cn2)cc1` gave MARV entry inh 12%[46.1 µM], Shiga inhibitor 52, LASV entry inh -10%[46.1 µM], CHX counter 17 and AMA1-RON2 inh -5%.
